In PubChem BioAssay AID750 (Sanford-Burnham Center for Chemical Genomics, 2007) one finds activation factor data, which are given here for 40 compounds.

Out of some 86,000 compounds screened, about 140 (0.16%) were called active. The sample holds actives, similar compounds and a random draw of the others, so the mix is not that of the screen.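 Rule for the calls: active = activation factor of at least 2 for MT1-MMP transcription at 10 µM; inactive = the rest.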

This experiment in a line: MT1-MMP promoter reporter activation – cell-based, luciferase luminescence, primary screen (AID 750). Particulars: HT1080 MT1-MMP promoter luciferase reporter, overnight, at 10 µM, active compounds read high.
`COc1ccc(S(=O)(=O)Nc2ccc3oc(C)c(C(C)=O)c3c2)cc1`: the activation factor is 1.1 (inactive).
The result for `Cc1ccn(C(CC(=O)c2ccc(Br)cc2)C(=O)O)n1` (stereo not given) reads 1.1 (inactive); that for `Cc1ccc(SCC(=O)c2cc(C)c(OC(=S)N(C)C)c(C)c2)cc1`, 1.9 (inactive); that for `CCOc1ccccc1NC(=O)c1cccnc1`, 1.3 (inactive).
Take `CCn1c(CC(=O)Nc2ccc(C)cc2)nnc1SCC(=O)Nc1nc(C)cs1`: the activation factor was 1.1 (inactive).
In the case of `CC(N=Cc1nc(-c2ccccc2)oc1O)c1ccccc1` (stereo not given), the activation factor was 1.2 (inactive).
For `CCS(=O)(=O)Nc1ccc(C2=NN(S(=O)(=O)c3ccc(F)cc3)C(c3ccco3)C2)cc1` (stereo not given), the activation factor is 1.1 (inactive).
As to `COc1ccc(/C(O)=C2/C(=O)C(=O)N(CC3CCCO3)C2c2ccc(OC)c(OC)c2)cc1` (stereo not given), the activation factor was 1.3 (inactive).
The result for `c1ccc(C(c2ccccc2)N2CCN(Cc3nnnn3C3CCCCC3)CC2)cc1` reads 2 (active).
`CCc1ccc(CNC(=O)C2CCCN(c3nc4ccccc4o3)C2)cc1` (stereo not given): the activation factor was 1.1 (inactive).
The result for `Cc1ccc(OCCCC(=O)Nc2ccc(N3CCOCC3)cc2)cc1` reads 1.1 (inactive).
As for `CCN(CC)C(=O)CSc1nc2ccccc2n1CC(=O)N1CCN(c2ccccc2OC)CC1`, the activation factor was 1.1 (inactive).
Take `CCN1CCN(C(=O)c2cc3cc4ccc(OC)cc4nc3s2)CC1`: the activation factor was 1.3 (inactive).
Take `O=C1/C(=C/c2cccs2)CCc2ccccc21`: the activation factor is 1.8 (inactive).
The same measure for `COc1ccccc1CCNC(=O)c1cnccn1`: 1.2 (inactive); for `CCOC(=O)C1=C(C)NC(=O)NC1c1ccccc1` (stereo not given): 1.1 (inactive).
The result for `COC(=O)C1CCN(CC(N)=O)CC1` reads 1.1 (inactive); that for `O=C(/C=C/c1ccc(Cl)cc1Cl)c1cccnc1`, 1 (inactive); that for `COc1ccc(C2=Nc3cc(C)ccc3OC2)cc1`, 0.9 (inactive).
The result for `CCC(C)NC(=O)C1CCCN(C(=O)NC2CCCCC2)C1` (stereo not given) reads 1.2 (inactive).
Take `CS(=O)(=O)N(CC(=O)N1CCN(Cc2ccccc2)CC1)c1ccc2c(c1)OCCO2`: the activation factor is 0.9 (inactive).
Consider `Cc1ccc(OCC(=O)N2CCN(C(=O)c3cccnc3)CC2)cc1`, for which the activation factor was 1 (inactive).
The same measure for `O=C(Nc1nccs1)c1cc(S(=O)(=O)N2CCOCC2)c(Cl)cc1Cl`: 1 (inactive); for `O=C(CC12CC3CC(CC(C3)C1)C2)Nc1ccc2c(c1)COC2=O`: 1 (inactive).
The same measure for `CCOC(=O)c1ccccc1NS(=O)(=O)c1ccc(OC)cc1`: 1 (inactive).
With `Cc1cccc(-n2ncc3c(N4CCc5ccccc54)ncnc32)c1`, the activation factor was 1.5 (inactive).
With `CCCCNS(=O)(=O)c1ccc(S(=O)(=O)n2cnc3ccccc32)cc1`, the activation factor is 1.1 (inactive).
On to `COc1ccc(C(c2nnnn2C2CCCCC2)N2CCN(c3ccccc3F)CC2)cc1` (stereo not given), for which the activation factor was 1.1 (inactive).
Consider `Cn1c(SCC(=O)NC2CCCCC2)nnc1-c1cc2ccccc2o1`, for which the activation factor is 1.4 (inactive).
For `O=C(NCCc1ccccc1)c1ccc(OCCOc2ccccc2)cc1`, the activation factor was 1 (inactive).
The same measure for `COc1ccc(C(=O)Cc2cnn(-c3ccccc3)c2)c(O)c1`: 1.3 (inactive).
Turning to `O=C(CCn1c(SCC(=O)c2ccccc2)nc2ccccc2c1=O)NCc1ccc(F)cc1`, the activation factor was 1.1 (inactive).
The result for `CC1(C)N=C(c2ccccn2)C(C)(C)N1O` reads 1 (inactive); that for `Cc1ccc(C(CC(=O)O)Nc2nc(N3CCCCC3)nc(N3CCCCC3)n2)cc1` (stereo not given), 2 (active).
For `COc1ccc(CN(C(=O)CSc2nnc(-c3ccc(OC)c(OC)c3)o2)c2ccc(F)cc2)cc1`, the activation factor was 1.2 (inactive).
The same measure for `O=C(NCc1ccccc1Cl)c1csc2c1CCCCC2`: 1.1 (inactive); for `Cc1ccccc1-n1nc(C)c2cc(C(=O)NC3CC3)sc21`: 1.1 (inactive); for `OC(CN=c1sc2ccccc2n1CC(O)COc1ccccc1)COc1ccccc1` (stereo not given): 1.4 (inactive).
In the case of `Cn1c(C(=O)OC(C(=O)NC2CCCCC2)c2ccccn2)cc2sccc21` (stereo not given), the activation factor was 1.2 (inactive).
On to `CCOC(=O)c1ccc2c(c1)nc(C)n2CC`, for which the activation factor is 1.6 (inactive).
